Assay outcomes: PubChem, several laboratories
ADAM17 inh = ADAM17 inhibition, QFRET primary screen; recombinant ADAM17, EDANS/DABCYL FRET peptide cleavage; inhibition, % at 6.95 µM; 370,000 tested, 0.83% active;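 active = inhibition above the mean of compounds lying between control limits plus 3 SD, set per campaign, cut at about 8.5% in these data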;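 note: 0% = DMSO-only wells as the low control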
ADAM10 inh = inhibitors of human ADAM10; O14672; recombinant ADAM10, EDANS/DABCYL FRET peptide cleavage, 3 h; inhibition, % at 7 µM; 370,000 tested, 0.62% active; AID 720582;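 active = inhibition above a per-campaign cutoff equal to the mean of compounds falling between control-based bounds plus 3 SD, cut at about 20% in these data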;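 note: 0% = DMSO wells while the 100% control is not disclosed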
KLK7 zymogen act = proKLK7 (human) activation, primary screen; purified proKLK7, EDANS-DABCYL substrate fluorescence; 100% is mature enzyme control, 0% vehicle; 370,000 tested, 0.9% active; activation, % at 7 µM;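 active = activation above the mean of all tested compounds plus 3 SD, computed per campaign excluding outliers beyond control limits, cut at about 13% in these data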
Target sequence (P49862 whole entry, looked up): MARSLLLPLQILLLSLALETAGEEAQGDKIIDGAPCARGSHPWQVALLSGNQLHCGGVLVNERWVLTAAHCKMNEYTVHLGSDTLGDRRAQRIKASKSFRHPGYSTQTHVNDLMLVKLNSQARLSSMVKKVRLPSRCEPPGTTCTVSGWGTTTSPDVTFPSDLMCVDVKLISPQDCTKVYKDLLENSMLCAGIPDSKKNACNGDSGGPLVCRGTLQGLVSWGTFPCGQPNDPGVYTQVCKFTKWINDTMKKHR
FGF22 binding = FGF22 (human) thermal shift binding. Q9HCT0. recombinant FGF22 thermal shift, SYPRO orange fluorescence; percent of sucrose octasulfate shift, DMSO zero. activity (Tm shift, normalised), % at 9.99 µM. 340,000 tested, 1.5% active;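 active = mean Tm shift, scaled 0 neutral to 100 positive control, at about 1.3% or above, every replicate too, limit read from the data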
Target sequence (Q9HCT0 whole entry, looked up): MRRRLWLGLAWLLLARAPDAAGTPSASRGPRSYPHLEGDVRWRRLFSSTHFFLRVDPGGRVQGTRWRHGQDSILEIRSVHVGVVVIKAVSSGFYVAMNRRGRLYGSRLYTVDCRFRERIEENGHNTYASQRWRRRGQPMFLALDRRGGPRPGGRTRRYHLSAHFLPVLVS
Ecoli rRNA inh = inhibits bacterial ribosomal RNA function over humanized ribosomes; GFP signal change (wild-type ribosome), % (test concentration not listed); 350,000 tested, 1.6% active; AID 720706; E. coli WT GFP vs humanized-ribosome RFP mutants, fluorescence, 24 h; stronger effect = lower value; DMSO median 0, no signal -100;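 active = significant combined selectivity score with lowered wild-type GFP, culture density cut under 30%, mutant RFP and density less affected; inactive = any of these conditions unmet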
Active calls of the source: *; i = inactive; x = not tested or not shown. Hits are enriched below; roughly 3.8% of the tested compounds scored in any of these assays.

SMILES	ADAM17 inh	ADAM10 inh	KLK7 zymogen act	FGF22 binding	Ecoli rRNA inh
Nc1cccc2c(O)cccc12	-31	-80	-2	0	-28*
O=C(NC1CCCC1)C(c1ccncc1)N(Cc1ccccc1)C(=O)c1ccc(-c2ccccc2)[nH]1 (centres undefined)	6	13	-1	x	x
CCOC(=O)c1sc(NC(C)=O)cc1C	-1	-4	0	0	3
C[C@H]1CN(C)C(=O)c2cccc([N+](=O)[O-])c2O[C@@H]1CN(C)C(=O)OC(C)(C)C	x	x	x	x	-5
CCOC(=O)c1oc2ccc3c(c2c1C)C(=O)CC1(CCN(C(=O)OCC)CC1)O3	-11	-32	0	x	x
O=C(CN1c2cccc3cccc(c23)S1(=O)=O)N1CCOCC1	-80	-264	12	x	x
CCCc1cc(=O)c2c(O)cccc2o1	-3	-1	0	0	4
CC(=O)Nc1ccc(/C(C)=N/NC(=O)c2ccc(COc3ccccc3Cl)o2)cc1	-5	-8	-4	0	-30*
CC(C)C(C(=O)NCc1ccco1)N(CC1CCCO1)C(=O)CNS(=O)(=O)c1ccccc1 (centres undefined)	2	-6	-1	43*	5
CCc1ccc2oc(C(=O)NCCc3ccc(S(N)(=O)=O)cc3)cc(=O)c2c1	-6	-13	-1	0	-34*
Cc1ccc(C2(c3ccccc3)NC(=O)N(CC(=O)NC3(C#N)CCCC3)C2=O)cc1C (centres undefined)	0	-6	1	0	-28*
CCOC(=O)c1cc(OC(=O)c2cccs2)n(-c2ccccc2)n1	x	x	x	0	-18*
O=C(C[C@@H]1CC[C@H]2[C@@H](COC[C@H](O)CN2Cc2cc(F)ccc2F)O1)N1CCc2ccccc2C1	x	x	x	0	-10
O=C(c1ccccc1NS(=O)(=O)c1cccc2cccnc12)N1CCOCC1	-2	-5	0	43*	13
CC(=O)N(C)C[C@@H]1Oc2ncc(-c3cncnc3)cc2C(=O)N([C@@H](C)CO)C[C@H]1C	x	x	x	0	1
Cc1ccc(S(=O)(=O)N2CCN(Cc3ccco3)CC2)cc1C	-4	6	0	0	-6
COc1cc2nc3n(c(=O)c2cc1OC)-c1cc2ccccc2cc1C(=O)NC3CC(C)C (centres undefined)	2	-2	1	43*	x
CCNC(=O)C[C@H]1CC[C@H]2[C@@H](COc3ccc(NC(=O)Nc4c(C)noc4C)cc3C(=O)N2C)O1	x	x	x	0	5
CSc1ccccc1NC(=O)C1CC(c2c(F)cccc2Cl)=NO1 (centres undefined)	4	5	0	0	-25*
C[C@@H]1CN([C@H](C)CO)C(=O)c2cc(NS(=O)(=O)c3cn(C)cn3)ccc2O[C@H]1CN(C)S(C)(=O)=O	x	x	x	0	2
C[C@@H]1CN([C@@H](C)CO)C(=O)CCCn2cc(nn2)CO[C@H]1CN(C)C	x	x	x	x	2
Cc1noc(C)c1NC(=O)N[C@@H]1CC[C@@H](CCNC(=O)C2CCC2)O[C@H]1CO	x	x	x	0	0
COCCNC(=O)CSc1nccn1Cc1ccc2c(c1)OCO2	0	0	1	43*	4
Cn1c(=O)c2cc(NC(=O)CCc3ccccc3)ccc2n1-c1ccccc1F	-341	i	9	0	x
CC(C)Oc1ccc(CNC(=O)c2ccc3c(c2)N(C)CCS3)cc1	-456	i	-22	0	-2
SMILES	ADAM17 inh	ADAM10 inh	KLK7 zymogen act	FGF22 binding	Ecoli rRNA inh
COc1cc(OC)c2c(-c3cccc(-c4ccc(O)cc4)c3)cc(=O)oc2c1	9	18	0	0	-24*
Cc1ccc(S(=O)(=O)N2CCOCC2)cc1NC(=O)COC(=O)c1cccc(Cl)c1Cl	2	-3	1	x	-32*
c1ccc(CSc2nnc(Cc3ccccc3)o2)cc1	1	5	1	0	-31*
CS(=O)(=O)c1nc(-c2ccc(F)cc2)cc(C(F)(F)F)n1	-7	-34	1	0	-34*
CCN1/C(=C2/SC(=S)NC2=O)Sc2ccccc21	-2	-3	0	43*	x
COc1ccc(/C=C2\CCCC3C2=NN(C(=O)COC(=O)CNC(=O)c2ccccc2)C3c2ccc(OC)cc2)cc1 (centres undefined)	4	21*	0	x	x
COC(=O)c1c(CC[C@@H](CO)NC(=O)N[C@H](Cn2cc(Cc3ccccc3)nn2)C(C)C)oc(C(C)=O)c1C(=O)OC	x	x	x	0	x
CO[C@H]1CN(C)C(=O)c2cc(NC(C)=O)ccc2OC[C@@H](C)N(Cc2ccccn2)C[C@H]1C	x	x	x	-1	0
Cc1ccc(C)c2sc(NC(=O)CN3C(=O)CCC3=O)nc12	-4	-1	0	43*	-18
COC(=O)[C@]1(Cc2ccccc2)N=C(c2ccc(OCCCO)cc2)O[C@@H]1c1ccccc1N=[N+]=[N-]	x	x	x	0	x
CC(C)C#Cc1ccc([C@H]2[C@@H](CO)N3C(=O)CN(C(=O)Cc4cccnc4)C[C@H]23)cc1	x	x	x	x	2
S=C(NCc1cccnc1)Nc1ccc(Oc2ccc(Cl)cc2)cc1	0	5	-1	0	-26*
Cc1ccc(C2=NC(=O)/C(=C/c3cc(O)c(O)c(Br)c3)S2)cc1	1	1	1	43*	-42
N/C(=N\OC(=O)c1cccc2ccccc12)c1ccc(Br)cc1	1	2	0	44*	3
Cc1noc(C)c1S(=O)(=O)Nc1ccc2c(c1)C(=O)N([C@@H](C)CO)C[C@@H](C)[C@@H](CN(C)C(=O)Nc1ccc(C(F)(F)F)cc1)OCCCC[C@H](C)O2	x	x	x	-1	-3
O=C(Nc1ccc(F)c(F)c1)c1ccc(F)c(S(=O)(=O)N2CCC3(CC2)OCCO3)c1	1	0	0	0	-27*
O=C(OCC(=O)N1CCC(Cc2ccccc2)CC1)c1ccccc1O	-8	6	0	43*	-7
COc1ccc(OCc2cccc(C(=O)O)c2)cc1	-3	0	0	x	x
Nc1ncc(C(=O)O)c(-c2ccccc2)n1	0	2	0	0	x
COc1cccc(CN2CCN(Cc3[nH]c4ccccc4c3C)CC2CCO)c1 (centres undefined)	-5	-13	0	43*	x
Cc1cccn2c(=O)c3cc(C(N)=S)c(=N)n(CCCN4CCOCC4)c3nc12	-296	i	10	0	3
CCOC(=O)C1(CCOc2ccccc2)CCN(Cc2ccc(-n3cccn3)cc2)CC1	1	1	0	44*	-58
COc1ccc(C)c2sc(N(CCN(C)C)C(=O)c3cccc(N4C(=O)CCC4=O)c3)nc12	-3	-9	0	0	5
CCCC#Cc1ccc2c(c1)O[C@H](CN(C)C(=O)COC)[C@@H](C)CN([C@@H](C)CO)S2(=O)=O	x	x	x	0	-6
COc1ccc(CNC(=S)Nc2ccc(F)c(Cl)c2)cc1	2	7	0	1.7*	-38
